Test results as given in PubChem BioAssay (EPA / NIEHS).
Several values for one entry are separate records, joined by “and”; a condition that tells them apart may be missing. Equal entries are not always repeated. Some compounds were tested as several samples or in several runs, with calls that do not always agree. Activity calls are given as the source filed them. The calls were made as follows: active = hit-call score of the fitted dose curve at least 0.9, where 1 is the maximum; inactive = score below 0.9.

Key:
Settings in all cases: mRNA level, 48 h; actives raise or lower the signal
[1] = read-out: Cytochrome P450 (CYP2B6), CYP2B6 (gene 1555); experiment: LTEA_HepaRG_CYP2B6: Life Technologies and Expression Analysis (LTEA) Assay for Cytochrome P450 (CYP2B6) using HepaRG (AID 2283481)
How it was run: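 CYP2B6 transcript level quantified by qRT-PCR against three housekeeping genes, fitted bidirectionally relative to DMSO. HepaRG cultures received chemicals for 48 h, 8-point half-log series from 100 uM in 0.5% DMSO, duplicate wells, serum-free induction medium.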

[2] = read-out: Cytochrome P450 2C19 (Homo sapiens) (UniProt P33261); experiment: LTEA_HepaRG_CYP2C19: Life Technologies and Expression Analysis (LTEA) Assay for CYP2C19 using HepaRG (AID 2283482)
How it was run: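 CYP2C19 transcript levels by qRT-PCR, normalized to three housekeeping genes, in HepaRG cells after 48 h chemical exposure. Eight-point half-log series topping at 100 uM, 0.5% DMSO vehicle. Increases and decreases both fitted against DMSO.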

CYP2C8 (gene 1558) = experiment: LTEA_HepaRG_CYP2C8: Life Technologies and Expression Analysis (LTEA) Assay for CYP2C8 using HepaRG (AID 2283483)
How it was run: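 HepaRG (human liver line), 48 h chemical exposure, 8-pt half-log series from 100 uM, 0.5% DMSO vehicle. Readout: CYP2C8 transcript by qRT-PCR, housekeeping-normalized. Bidirectional fit vs DMSO baseline.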

CYP2C9 (gene 1559) = experiment: LTEA_HepaRG_CYP2C9: Life Technologies and Expression Analysis (LTEA) Assay for CYP2C9 using HepaRG (AID 2283484)
How it was run: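 HepaRG, 48 h dosing, 8-pt half-log series, top 100 uM, 0.5% DMSO vehicle. Read-out: CYP2C9 transcript by TaqMan qRT-PCR, housekeeping-normalized (ACTB/GAPDH/POLR2A). Gain or loss fitted vs DMSO baseline.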

CYP2E1 (gene 1571) = experiment: LTEA_HepaRG_CYP2E1: Life Technologies and Expression Analysis (LTEA) Assay for CYP2E1 using HepaRG (AID 2283485)
How it was run: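 Assay uses 48 h exposure of HepaRG hepatic cells, eight concentrations to 100 uM. Expression of CYP2E1 is quantified by TaqMan qRT-PCR with ACTB, GAPDH and POLR2A normalization; curves fitted in both directions relative to vehicle.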

CYP4A11 (gene 1579) = experiment: LTEA_HepaRG_CYP4A11: Life Technologies and Expression Analysis (LTEA) Assay for CYP4A11 using HepaRG (AID 2283486)
How it was run: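 Readout is CYP4A11 transcript level by qRT-PCR, normalized to three housekeeping genes and fitted bidirectionally against 0.5% DMSO. Human HepaRG cells were treated 48 h, in duplicate, with an 8-point half-log series topping at 100 uM.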

[3] = read-out: DNA damage-inducible transcript 3 (DDIT3), DDIT3 (gene 1649); experiment: LTEA_HepaRG_DDIT3: Life Technologies and Expression Analysis (LTEA) Assay for DNA damage-inducible transcript 3 (DDIT3) using HepaRG (AID 2283488)
How it was run: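 Eight-point concentration-response (100 uM highest, half-log dilutions) in HepaRG, 48 h, duplicate wells. Endpoint: qRT-PCR mRNA, normalized (ACTB, GAPDH, POLR2A), bidirectional fitting with DMSO as baseline.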

[4] = read-out: Pro-epidermal growth factor (Homo sapiens) (UniProt P01133); experiment: LTEA_HepaRG_EGF: Life Technologies and Expression Analysis (LTEA) Assay for Epidermal growth factor (EGF) using HepaRG (AID 2283489)
How it was run: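 EGF transcript measured by Fluidigm TaqMan qRT-PCR with three housekeeping genes for normalization, 48 h after dosing HepaRG cultures in duplicate (top 100 uM, half-log steps, 0.5% DMSO vehicle). Gain or loss relative to DMSO fitted.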

[5] = read-out: Early growth response protein 1 (EGR1) transcription factor, EGR1 (gene 1958); experiment: LTEA_HepaRG_EGR1: Life Technologies and Expression Analysis (LTEA) Assay for Early growth response protein 1 (EGR1) transcription factor using HepaRG (AID 2283490)
How it was run: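 HepaRG, 48 h exposure, 8-pt half-log series from 100 uM, 0.5% DMSO vehicle; EGR1 transcript by TaqMan qRT-PCR (Fluidigm array), housekeeping-normalized; bidirectional fit relative to DMSO baseline.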

[6] = read-out: Ezrin (EZR), EZR (gene 7430); experiment: LTEA_HepaRG_EZR: Life Technologies and Expression Analysis (LTEA) Assay for Ezrin (EZR) using HepaRG (AID 2283491)
How it was run: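 Read-out is EZR transcript level by qRT-PCR, normalized to three housekeeping genes and fitted bidirectionally against the DMSO control. Human HepaRG cells received test chemicals for 48 h at eight half-log concentrations up to 100 uM in 0.5% DMSO.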

[7] = read-out: Cytochrome P450 3A7 (Homo sapiens) (UniProt P24462); experiment: LTEA_HepaRG_CYP3A7: Life Technologies and Expression Analysis (LTEA) Assay for CYP3A7 using HepaRG (AID 2283492)
How it was run: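 CYP3A7 transcript measured by qRT-PCR (ACTB, GAPDH, POLR2A normalization) after 48 h chemical exposure of HepaRG cells in duplicate. Eight half-log concentrations, maximum 100 uM, 0.5% DMSO vehicle; bidirectional curve fitting against DMSO baseline.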

CYP3A5 (gene 1577) = experiment: LTEA_HepaRG_CYP3A5: Life Technologies and Expression Analysis (LTEA) Assay for CYP3A5 using HepaRG (AID 2283493)
How it was run: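 Readout was CYP3A5 mRNA by qRT-PCR. HepaRG cultures were exposed for 48 h in serum-free induction medium to chemicals at up to 100 uM, and responses were fitted in both directions relative to DMSO vehicle.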

[8] = read-out: Fatty Acid-Binding Protein 1 (FABP1), FABP1 (gene 2168); experiment: LTEA_HepaRG_FABP1: Life Technologies and Expression Analysis (LTEA) Assay for Fatty Acid-Binding Protein 1 (FABP1) using HepaRG (AID 2283494)
How it was run: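 qRT-PCR readout of FABP1 transcript (normalized to three housekeeping genes) after 48 h chemical exposure of HepaRG cells; eight concentrations, half-log steps, max 100 uM, 0.5% DMSO vehicle; gain or loss fitted relative to DMSO baseline.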

[9] = read-out: Cytochrome P450 4A22 (Homo sapiens) (UniProt Q5TCH4); experiment: LTEA_HepaRG_CYP4A22: Life Technologies and Expression Analysis (LTEA) Assay for Cytochrome P450 4A22 (CYP4A22) using HepaRG (AID 2283495)
How it was run: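 Gene expression measured by qRT-PCR against three housekeeping genes (ACTB, GAPDH, POLR2A), with gain or loss fitted relative to 0.5% DMSO vehicle. HepaRG cultures received 48 h chemical treatment, top concentration 100 uM, half-log steps, duplicate wells.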

[10] = read-out: Cytochrome P450 7A1 (Homo sapiens) (UniProt P22680); experiment: LTEA_HepaRG_CYP7A1: Life Technologies and Expression Analysis (LTEA) Assay for Cytochrome P450 7A1 (CYP7A1) using HepaRG (AID 2283496)
How it was run: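 Using 0.5% DMSO as vehicle and baseline, chemicals were tested in duplicate over an 8-point range from 100 uM on HepaRG cells for 48 h; qRT-PCR signals were normalised to ACTB, GAPDH and POLR2A.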

[11] = read-out: growth arrest and DNA damage 45 (GADD45G), GADD45G (gene 10912); experiment: LTEA_HepaRG_GADD45G: Life Technologies and Expression Analysis (LTEA) Assay for growth arrest and DNA damage 45 (GADD45G) using HepaRG (AID 2283499)
How it was run: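 GADD45G transcript level by qRT-PCR (housekeeping-normalized: ACTB, GAPDH, POLR2A) after 48 h chemical treatment of a single HepaRG lot in serum-free induction medium; eight-point half-log series up to 100 uM in 0.5% DMSO, duplicates, up- or down-regulation scored.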

[12] = read-out: Cytochrome P450 3A4 (Homo sapiens) (UniProt P08684); experiment: LTEA_HepaRG_CYP3A4: Life Technologies and Expression Analysis (LTEA) Assay for CYP3A4 using HepaRG (AID 2283487)
How it was run: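 HepaRG, 48 h exposure, 8-pt CRC from 100 uM (half-log), 0.5% DMSO, duplicates; serum-free induction medium. Readout: CYP3A4 mRNA, qRT-PCR, ACTB/GAPDH/POLR2A normalization. Bidirectional fit vs DMSO.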

[13] = read-out: Glutamate-cysteine ligase catalytic (GCLC), GCLC (gene 2729); experiment: LTEA_HepaRG_GCLC: Life Technologies and Expression Analysis (LTEA) Assay for Glutamate-cysteine ligase catalytic (GCLC) using HepaRG (AID 2283498)
How it was run: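 HepaRG, 48 h exposure, 8-pt half-log series from 100 uM, 0.5% DMSO vehicle; TaqMan qRT-PCR for GCLC mRNA, housekeeping-normalized; bidirectional curve fit vs DMSO baseline.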

Measured: AC50

Chain of Cytochrome P450 3A4 (Homo sapiens) (P08684 whole entry, looked up): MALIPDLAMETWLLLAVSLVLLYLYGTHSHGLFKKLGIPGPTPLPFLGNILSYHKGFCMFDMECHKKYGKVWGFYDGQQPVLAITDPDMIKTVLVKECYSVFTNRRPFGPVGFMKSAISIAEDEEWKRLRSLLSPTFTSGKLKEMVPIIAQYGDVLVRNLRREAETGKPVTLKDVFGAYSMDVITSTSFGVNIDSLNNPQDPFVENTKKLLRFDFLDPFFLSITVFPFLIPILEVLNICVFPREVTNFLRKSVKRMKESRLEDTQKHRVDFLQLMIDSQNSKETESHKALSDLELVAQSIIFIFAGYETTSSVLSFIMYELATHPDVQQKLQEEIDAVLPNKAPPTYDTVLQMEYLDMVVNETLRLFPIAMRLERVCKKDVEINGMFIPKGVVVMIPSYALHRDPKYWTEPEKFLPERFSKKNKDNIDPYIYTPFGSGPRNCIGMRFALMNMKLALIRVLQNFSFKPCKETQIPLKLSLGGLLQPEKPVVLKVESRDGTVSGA
Chain of Cytochrome P450 3A7 (Homo sapiens) (P24462 whole entry, looked up): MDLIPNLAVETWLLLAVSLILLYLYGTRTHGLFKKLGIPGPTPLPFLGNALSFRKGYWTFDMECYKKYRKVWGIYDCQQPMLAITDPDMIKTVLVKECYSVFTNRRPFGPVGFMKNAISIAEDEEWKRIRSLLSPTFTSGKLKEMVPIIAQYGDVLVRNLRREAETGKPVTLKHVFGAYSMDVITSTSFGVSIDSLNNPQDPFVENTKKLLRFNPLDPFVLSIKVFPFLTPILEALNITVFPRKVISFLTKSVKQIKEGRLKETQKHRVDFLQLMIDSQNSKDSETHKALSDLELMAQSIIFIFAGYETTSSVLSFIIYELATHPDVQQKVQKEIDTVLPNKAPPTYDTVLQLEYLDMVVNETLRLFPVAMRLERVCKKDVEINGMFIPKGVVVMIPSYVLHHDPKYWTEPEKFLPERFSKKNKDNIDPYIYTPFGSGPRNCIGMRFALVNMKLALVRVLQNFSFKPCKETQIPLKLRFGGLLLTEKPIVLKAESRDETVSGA
Chain of Cytochrome P450 2C19 (Homo sapiens) (P33261 whole entry, looked up): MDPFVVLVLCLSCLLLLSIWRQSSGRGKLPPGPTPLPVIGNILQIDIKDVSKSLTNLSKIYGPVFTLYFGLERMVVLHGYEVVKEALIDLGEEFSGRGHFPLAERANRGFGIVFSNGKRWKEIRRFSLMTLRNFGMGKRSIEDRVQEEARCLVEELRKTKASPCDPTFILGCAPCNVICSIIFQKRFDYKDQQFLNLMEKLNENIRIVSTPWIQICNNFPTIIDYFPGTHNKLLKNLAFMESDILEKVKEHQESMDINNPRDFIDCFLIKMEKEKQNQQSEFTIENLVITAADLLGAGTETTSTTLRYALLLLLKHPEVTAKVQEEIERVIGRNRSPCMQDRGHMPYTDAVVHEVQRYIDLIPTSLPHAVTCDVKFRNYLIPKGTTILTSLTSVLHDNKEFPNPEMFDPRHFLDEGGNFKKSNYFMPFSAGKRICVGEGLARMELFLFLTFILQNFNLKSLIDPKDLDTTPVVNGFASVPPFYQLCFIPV

ClC1C(Cl)C(Cl)C(Cl)C(Cl)C1Cl (stereo not given)
inactive: CYP2C8 (gene 1558) | CYP2C9 (gene 1559) | CYP4A11 (gene 1579) | [3] | [4] | [5] | [6] | [7] | CYP3A5 (gene 1577) | [8] | [10] | [11]
active: [1] 758 nM and 392 nM | [2] 1.1 µM and 1.12 µM | CYP2C8 (gene 1558) 0.418 µM | CYP2C9 (gene 1559) 1.93 µM | CYP2E1 (gene 1571) 22.3 µM and 5.02 µM | CYP4A11 (gene 1579) 12.6 µM | [4] 1.92 µM | [8] 6.88 µM | [9] 9.67 µM and 8.27 µM | [10] 3.88 µM | [11] 0.488 µM

Oc1ccc(Cl)cc1Cc1ccccc1
inactive: [1] | [2] | CYP2C8 (gene 1558) | CYP2C9 (gene 1559) | CYP2E1 (gene 1571) | CYP4A11 (gene 1579) | [12] | [3] | [4] | [5] | [6] | [7] | CYP3A5 (gene 1577) | [8] | [9] | [10] | [13] | [11]
active: [2] 83.7 µM and 50.5 µM | CYP2C9 (gene 1559) 79.2 µM | CYP2E1 (gene 1571) 50.5 µM | CYP4A11 (gene 1579) 81.7 µM and 81.2 µM | [5] 50.5 µM | CYP3A5 (gene 1577) 50.5 µM | [8] 50.5 µM | [9] 91.8 µM | [10] 76.1 µM

Oc1cc(Cl)ccc1Oc1ccc(Cl)cc1Cl
inactive: [1] | [2] | CYP2C8 (gene 1558) | CYP2C9 (gene 1559) | CYP2E1 (gene 1571) | CYP4A11 (gene 1579) | [12] | [3] | [4] | [5] | [6] | [7] | CYP3A5 (gene 1577) | [8] | [9] | [10] | [11]
active: [1] 17 µM and 51 µM | [2] 83.2 µM | CYP2C8 (gene 1558) 86.4 µM | CYP2C9 (gene 1559) 93.4 µM | CYP2E1 (gene 1571) 92.2 µM | CYP4A11 (gene 1579) 51 µM and 79.3 µM | CYP3A5 (gene 1577) 51 µM | [8] 88.9 µM | [9] 51 µM and 76.4 µM | [10] 72.8 µM | [11] 51 µM

CCC(C)Nc1c([N+](=O)[O-])cc(C(C)(C)C)cc1[N+](=O)[O-] (stereo not given)
inactive: CYP2C9 (gene 1559) | [3] | [5] | [6] | [7] | CYP3A5 (gene 1577) | [11]
active: [1] 3.52 µM | [2] 12.9 µM | CYP2C8 (gene 1558) 12.6 µM | CYP2E1 (gene 1571) 49.3 µM | CYP4A11 (gene 1579) 50 µM | [12] 6.12 µM | [4] 10.7 µM | [8] 50 µM | [9] 38.7 µM | [10] 34.4 µM
